Assay results as given in PubChem BioAssay AID1347131 (National Center for Advancing Translational Sciences (NCATS), 2019).
The whole screen tested about 410,000 compounds, of which about 2,000 (0.49%) were called active. Another 8% or so got no clear call; they are omitted. The sample holds actives, similar compounds and a random draw of the others, so the mix is not that of the screen. Calls come from the whole dose curve; tested in HEK293 reporter line.
Potency is the fitted concentration of half-maximal effect.

Assay: qHTS Assay for Foot and Mouth Disease Virus Antivirals: Primary Screen against the MLPCN compound library; note: nearly all actives have a fitted effect of over 55% in size
Conditions: FMDV antiviral cell-based qHTS; series mostly up to 57.9 µM; activity, negative = inhibition: at the top concentration
For `Cc1ccc(-c2nc(C)c(C(=O)O)s2)cc1`, the Potency was 25.1 µM (active).
In the case of `CC1(C)NC(=O)N(CCCCOc2ccc3c(c2)CCC3)C1=O`, the “activity, negative = inhibition” value is reported as -30.3% (inactive).
In the case of `CC(=O)N1CCN(c2ccc(NC(=O)c3cccc(F)c3)cc2)CC1`, the “activity, negative = inhibition” value is reported as 124% (inactive).
With `O=C(O)c1ccccc1-c1nc2ccccc2n1-c1ccccc1` the “activity, negative = inhibition” value was -31.7% (inactive).
In the case of `Cc1ccc(C(=O)Nc2ccc3c(c2)OCCO3)c(Cl)c1`, the Potency is reported as 11.2 µM (active).
For `COc1ccc([N+](=O)[O-])cc1NC(=O)C(C)OC(=O)C1CCCC1` (stereo not drawn), the “activity, negative = inhibition” value was -48.6% (inactive).
For `COc1ccc(C(O)(CC(C)C)C(CN2CCOCC2)c2ccccc2)cc1` (stereo not drawn), the “activity, negative = inhibition” value was -37.2% (inactive).
With `Cc1cccnc1NC(=O)c1cc2ccccc2oc1=O` the Potency was 10 µM (active).
In the case of `Cc1ccc2nc(/C(C#N)=C/c3ccc(-c4cccc(Cl)c4)o3)[nH]c2c1`, the “activity, negative = inhibition” value is reported as -32.1% (inactive).
For `COC(=O)C1=C(c2ccc(-c3ccccc3)c(F)c2)C[C@@H]2CC[C@H]1N2C(=O)NC1CCCCC1`, the “activity, negative = inhibition” value was -39.4% (inactive).
In the case of `COc1cccc(/C=N/NC(=O)CSc2nnc(C)n2-c2ccccc2)c1OC`, the “activity, negative = inhibition” value is reported as -35.1% (inactive).
With `COc1ccc(CN2CCNC(=O)C2CC(=O)NC2CCCC2)c(OC)c1` (stereo not drawn) the “activity, negative = inhibition” value was -15.3% (inactive).
For `COc1ccccc1-c1nc(-c2ccccn2)no1`, the Potency was 14.1 µM (active).
In the case of `CCC(=O)N(Cc1ccc2c(c1)OCO2)Cc1cc2cc(OC)ccc2[nH]c1=O`, the “activity, negative = inhibition” value is reported as -31.5% (inactive).
For `Cn1ncc(S(=O)(=O)Cc2ccccc2)c(Cl)c1=O`, the Potency was 20 µM (active).
In the case of `CN(C)c1ccc(N/C=C/C(=O)c2ccco2)cc1`, the Potency is reported as 8.91 µM (active).
With `COc1cc(OC)cc(C(=O)Nc2ccc3c(c2)CCCN3C(=O)c2cccs2)c1` the “activity, negative = inhibition” value was -30.8% (inactive).
In the case of `Clc1ccc(OCc2cc(-c3ccccc3)no2)c(Cl)c1`, the Potency is reported as 12.6 µM (active).
In the case of `CCOc1ccc(-c2nnc(NC(=O)COc3ccccc3F)o2)cc1`, the “activity, negative = inhibition” value is reported as 119% (inactive).
For `N#CC(=C=[N-])c1nc2ccccc2nc1-[n+]1ccccc1`, the “activity, negative = inhibition” value was -31.6% (inactive).
With `CN(C(=O)OC(C)(C)C)c1ccc(-c2nc3ccccc3s2)cc1` the “activity, negative = inhibition” value was -100% (inactive).
With `Nc1cc(C(=O)OCC(=O)NCCNC(=O)COC(=O)c2ccc(Cl)c(N)c2)ccc1Cl` the “activity, negative = inhibition” value was -32.3% (inactive).
For `O=C(Nc1ccc2nc(SCCOc3ccccc3)sc2c1)c1ccc2c(c1)OCO2`, the “activity, negative = inhibition” value was -33.5% (inactive).
With `O=C(Nc1nc2ccccc2s1)c1ccc2c(c1)OCO2` the Potency was 14.1 µM (active).
In the case of `CCCC(=O)N1CCN(c2nc(CC(C)C)c3c(c2C#N)CCC3)CC1`, the “activity, negative = inhibition” value is reported as -32% (inactive).
With `Cc1ccc(-c2cc(-c3ccccc3)no2)c(O)c1` the Potency was 5.01 µM (active).
For `CCOc1ccc(-c2ccc(/C=C3/C(=N)N4C=CSC4=NC3=O)o2)c([N+](=O)[O-])c1`, the “activity, negative = inhibition” value was -9.4% (inactive).
For `C=CCN1CC[C@]23c4c5ccc(O)c4O[C@H]2/C(=N/NC(=O)c2ccccc2)CC[C@@]3(O)[C@H]1C5`, the “activity, negative = inhibition” value was -28.3% (inactive).
In the case of `CC1(C)Cc2ccccc2-c2nnc(-c3ccc4ccccc4n3)n21`, the “activity, negative = inhibition” value is reported as -33.4% (inactive).
For `CCOc1cccc(C(=O)Nc2nnc(-c3ccco3)s2)c1`, the Potency was 11.2 µM (active).
In the case of `CCc1cc(=O)[nH]c(SCc2nc(-c3ccc(C(F)(F)F)cc3)no2)n1`, the “activity, negative = inhibition” value is reported as -32.9% (inactive).
With `CC(C)(C)C(=O)Nc1ccc(-c2nc3ccccc3s2)cc1` the “activity, negative = inhibition” value was -67.5% (inactive).
In the case of `Cc1ccc(S(=O)(=O)C2(S(=O)(=O)c3ccc(C)cc3)CC2)cc1`, the “activity, negative = inhibition” value is reported as -43.8% (inactive).
In the case of `COc1cccc2cc(C(=O)NCc3ccc(Cl)cc3)c(=N)oc12`, the “activity, negative = inhibition” value is reported as -64.3% (inactive).
With `CC(C)c1cccc(C(C)C)c1NC(=O)CNCC(O)c1ccccc1` (stereo not drawn) the “activity, negative = inhibition” value was -30.4% (inactive).
In the case of `CCCCC(CC)CNC(=O)c1ccc2c(=O)n(CCOC)c(=O)[nH]c2c1` (stereo not drawn), the “activity, negative = inhibition” value is reported as -33.9% (inactive).
In the case of `CC(=O)c1cccc(NC(=O)CNC(=O)c2cc3ccccc3o2)c1`, the “activity, negative = inhibition” value is reported as -36.7% (inactive).
With `CN(c1ccccc1)S(=O)(=O)c1ccc(C(=O)Nc2ccncc2)cc1` the “activity, negative = inhibition” value was -22.9% (inactive).
For `Cc1cc(Br)cc(C)c1OCC(=O)NNC(=O)c1cccs1`, the “activity, negative = inhibition” value was -38.5% (inactive).
For `Cc1cc2sc3ccc(C#CC4(O)CCCCC4)cc3c(=O)c2cc1C`, the “activity, negative = inhibition” value was -99.3% (inactive).
With `CCN1CCN(c2cc(-c3ccccc3)nc3cc(-c4cccc(F)c4)nn23)CC1` the “activity, negative = inhibition” value was -31.5% (inactive).
For `CC(=O)N(Cc1cc2cc(C)ccc2[nH]c1=O)c1cccc(C)c1C`, the “activity, negative = inhibition” value was -31.5% (inactive).
For `COc1cccc(/C=N/NC(=O)c2nc(-c3ccccc3)cc(-c3ccccc3)n2)c1`, the “activity, negative = inhibition” value was -37.4% (inactive).
In the case of `Cc1ccc(C(=O)Nc2ccccc2C(=O)O)cc1S(=O)(=O)Nc1ccccc1`, the “activity, negative = inhibition” value is reported as 106% (inactive).
In the case of `Cc1ccc(S(=O)(=O)Nc2nc(C)c(C)s2)cc1`, the “activity, negative = inhibition” value is reported as 101% (inactive).
With `O=C(CSCc1ccc(F)cc1)N1CCN(c2ccc(F)cc2)CC1` the “activity, negative = inhibition” value was -30.1% (inactive).
For `Cc1ccc(S(=O)(=O)N2CCN(C(=O)/C=C/c3ccccc3)CC2)cc1C`, the “activity, negative = inhibition” value was -31.7% (inactive).
With `COc1cc2c(cc1OC)CN(C(=O)c1cc(Cl)nc(Cl)c1)CC2` the “activity, negative = inhibition” value was -38.8% (inactive).
For `CCOc1ccc(CCNC(=O)COC(=O)COc2cc(C)cc(C)c2)cc1OCC`, the “activity, negative = inhibition” value was -24.7% (inactive).
With `C=C1C(C)C2C(Cc3ccccc3)NC(=O)C23OC(=O)/C=C/C(O)CCCC(C)C/C=C/C3C1O` (stereo not drawn) the “activity, negative = inhibition” value was -34.8% (inactive).
With `CC(=O)NC12CC3CC(C1)CC(C(=O)Oc1ccc(N(C)S(=O)(=O)c4cc(C)ccc4C)cc1)(C3)C2` the “activity, negative = inhibition” value was -36.6% (inactive).
For `CC(C)(C)c1ccc(C(=O)O/N=C(\N)c2ccccc2)cc1`, the “activity, negative = inhibition” value was -71.3% (inactive).
In the case of `Cc1cccc(C(=O)O/N=C(\N)c2ccccn2)c1`, the Potency is reported as 8.91 µM (active).
In the case of `O=C(Nc1ccc2nc3n(c(=O)c2c1)CCCCC3)c1cccc(C(F)(F)F)c1`, the “activity, negative = inhibition” value is reported as -36.3% (inactive).
With `O=C(Nc1cccc(N2C(=O)C3CCCCC3C2=O)c1)c1ccccc1` (stereo not drawn) the Potency was 14.1 µM (active).
With `CCOc1ccc(CN(C)C(=O)c2cc(S(=O)(=O)N3CCCC3)ccc2C)cc1` the “activity, negative = inhibition” value was -31.9% (inactive).
In the case of `Cc1ccc(C(=O)Nc2cc(-c3nc4cc(Cl)ccc4o3)ccc2C)c(C)c1`, the “activity, negative = inhibition” value is reported as -31.2% (inactive).
For `Cc1ccc(S(=O)(=O)N(C)CCCC(=O)N2CCN(c3ccccn3)CC2)cc1`, the Potency was 22.4 µM (active).
For `COc1cc(/C=C(/C#N)c2nc3ccccc3[nH]2)ccc1OCC(=O)Nc1ccccc1C`, the “activity, negative = inhibition” value was -31.8% (inactive).
In the case of `CCc1cc(C(=O)N2CCCC(C(=O)c3ccc(Cl)cc3)C2)no1` (stereo not drawn), the “activity, negative = inhibition” value is reported as -42% (inactive).
With `CC(C)Oc1ccc(CN2CCC2(C)C(=O)Nc2cccc(Oc3ccccc3)c2)cc1` (stereo not drawn) the “activity, negative = inhibition” value was -33.4% (inactive).
With `CCC(=O)N1CCc2cc(Br)cc(S(=O)(=O)CCC(=O)NCc3ccccc3OC)c21` the “activity, negative = inhibition” value was -75.9% (inactive).
For `COc1ccc(C(=O)Nc2onc3c2CCCC3)cc1`, the Potency was 12.6 µM (active).
